# In all, about 68,000 compounds went through this assay and about 2,700 (4%) showed an effect of 50% or more. What follows is part of a selection rich in strong results, with near analogues and random picks from the rest.
# Tested on: Plasmodium berghei
# Experiment: Screen against P. berghei liver stage (PbLuc), transformed with Luciferase, at 2uM
# Format: functional, HepG2
# Conditions: tested at 2 uM
row,SMILES,INHIBITION
1,Cc1ccc2nc(CN(C)Cc3n[nH]c4c3CCCCC4)[nH]c2c1C,-17.01%
2,O=C(NCc1cccc(F)c1)NCC(O)c1cccc(F)c1 (centres undefined),-70.27%
3,Cc1ncc2c(n1)CN(CC(=O)Nc1cccnc1)CC2,51.94%
4,CC(=O)N1CCC(CCNC(C)c2cc(F)cc(F)c2)CC1 (centres undefined),14.63%
5,COC(=O)c1sccc1S(=O)(=O)N1CCC(Oc2cccnn2)CC1,23.42%
6,Cn1ccnc1CC1CCCN(Cc2noc(C3CC3)n2)C1 (centres undefined),11.24%
7,N#Cc1nc(COc2ccc3c(c2)OCO3)oc1N1CCCCCC1,18.85%
8,CCc1nc(CC2CN(c3ncnc4nc(C)cc(C)c34)CCO2)no1 (centres undefined),5.1%
9,CN(Cc1ccc(F)cc1C#N)CC(F)(F)F,4.12%
10,Cc1ccc(Nc2nccc(C3CCN(CC(N)=O)C3)n2)nc1 (centres undefined),85.75%
11,Cc1ncccc1OC1(C(=O)NCCc2ccccn2)CCNCC1,17.94%
12,Cc1cnc2[nH]c(C(F)(F)F)c(CN3CCCC(CO)C3)c2c1 (centres undefined),18.87%
13,CC(Cn1cccn1)NC(=O)NCCc1cccs1 (centres undefined),-26.87%
14,N#Cc1cnc2cc(F)cc(F)c2c1NC1CCN(CC(N)=O)CC1,-22.63%
15,Cc1cccnc1CC(C)Nc1nc(N)nc2c1CCNC2 (centres undefined),22.63%
16,Oc1cc(CN2CCCCC2c2cccnc2)nc2c(F)cccc12 (centres undefined),57.75%
17,O=C(C1CCOCC1)N1CCN(CC2CC2)c2ncccc2C1,51.27%
18,CC(C)(CN1CCOCC1)CN1CCC(Cc2cccc(CO)c2)C1 (centres undefined),-7.7%
19,Cc1ccc(C(C)NC(=O)Cc2c(C)nc3c(c2C)c(=O)[nH]n3C)o1 (centres undefined),-30.5%
20,O=C(CCN1CCC(C(=O)c2cc(F)ccc2F)CC1)NC1CC1,34.93%
21,CCNC(=O)[C@@H]1C[C@H](N)CN1C1CCN(c2ccccc2OC)CC1,23.64%
22,Cc1cccc(CN2C(=O)CCC23CCN(C(=O)c2ccco2)CC3)c1,70.48%
23,NCC1CCCCN1C(=O)Cc1cccc(Cl)c1 (centres undefined),-22.89%
24,O=C(CCc1ccccc1)NCC1CCN(Cc2ccsc2)CC1,13.22%
25,Cc1cncc(C2CCCN(C(=O)c3ccc(C)[nH]c3=O)C2)n1 (centres undefined),17.71%
26,FC(F)(F)c1nc(NC2CCCC2)c2ccccc2n1,15.52%

row,SMILES,INHIBITION
1,CC(C)CCN1C[C@@H]2OCCN(c3ncc(F)cn3)[C@@H]2C1,29.74%
2,COCCN1C[C@@H](C)[C@@]2(COCCN(C(=O)c3cccs3)C2)C1,-3.19%
3,CN(C)CCOCc1nnc2n1CCN(Cc1ccsc1)C2,20.2%
4,O=C(CCNc1ncccn1)NCc1ccc(Br)s1,64.22%
5,O=C1NC2(CCN(Cc3ccccc3Cl)CC2)CC1c1ccccc1 (centres undefined),5.92%
6,O=C(c1ccccc1)N1CCOC2(CCN(Cc3cccs3)CC2)C1,20.51%
7,CCC1CN(CC(=O)NCCN(CC)CC)c2ccccc2S1 (centres undefined),18.23%
8,Cc1nc(C(=O)N2CCOC(Cc3ccc(F)cc3)C2)co1 (centres undefined),51.45%
9,O=C(c1ccco1)N1CC[C@@H]2O[C@H](COCCN3CCCC3)CC[C@@H]21,15.88%
10,COc1cc(C)c(CN2CCC3(CC2)[C@H](O)C[C@@H]3OCCN)cc1C,72.05%
11,Cc1noc(C(C)C)c1C(=O)NCc1cccc(N(C)C)c1,-57.97%
12,CO[C@@H]1CCN(Cc2cnn(C)c2)[C@@H]2CN(Cc3cccnc3)C[C@@H]21,51.05%
13,Cn1cc(C(=O)N2CCCC(C(=O)CCc3ccccc3)C2)cn1 (centres undefined),18.12%
14,CCOCC1CN(Cc2ccco2)Cc2nccn2C1 (centres undefined),-7.76%
15,Cc1ccc(NC(=O)NCCCc2n[nH]c(N)c2C#N)cc1,33.01%
16,CCc1nnc(CN2CCC(C3CCCCCN3C(C)=O)CC2)o1 (centres undefined),-5.58%
17,CCOCC(O)CN1CCN(C(=O)c2ccccc2F)CC1 (centres undefined),30.29%
18,CC(NC(=O)Cn1cccn1)c1ccc2c(c1)OCCCO2 (centres undefined),51.21%
19,O=C(C1CCCCC1)N1C[C@@H]2CCNC[C@@H]21,63.89%
20,O=C1CC(NS(=O)(=O)c2ccc(Cl)cc2)CN1 (centres undefined),87.53%
21,O=C(Cc1ccc(O)c(Cl)c1)N1CCN(CC2CC2)[C@@H]2CS(=O)(=O)C[C@@H]21,-3.88%
22,Cc1cccc(C(=O)Nc2cccc3c2CCCC3)n1,-25.13%
23,CCc1c(NCc2cccnc2)cnn1CC(C)C,-16.94%
24,Cc1cnc(N2CCc3c(CNc4ccnc(C)n4)cncc3C2)nc1,-25.4%
25,O=C(c1ccoc1)N1CCCC2(CCC(=O)N2Cc2ccncc2)C1 (centres undefined),3.56%
26,CC(O)CN1CCC(CNCc2ccc(C(N)=O)cc2)CC1 (centres undefined),-63.41%

row,SMILES,INHIBITION
1,CN(C)C(=O)Cc1ccccc1NCc1nc(Cc2ccccc2)no1,-12.95%
2,COc1cc(Cl)ccc1CNC(=O)N1CCC(n2cncn2)CC1,70.27%
3,Cc1cc(C2CCCN2CCCc2nc3ccccc3o2)on1 (centres undefined),-27.69%
4,Cc1ccc(N2C[C@H]3CCN(Cc4ccncc4)C[C@H]3C2)nn1,16.63%
5,CSc1ccc(-c2nc(CN3CCC(NC(C)=O)C3)c(C)o2)cc1 (centres undefined),52.77%
6,Cc1ccc(C2COCCN2C(=O)c2ccc(N(C)C)cc2)o1 (centres undefined),30.73%
7,Cc1ccccc1SC1CCN(C(=O)C2[C@H]3CNC[C@@H]23)CC1 (some centres undefined),2.49%
8,O=C(NCCCO)c1cc(-c2cc[nH]n2)n2ccccc12,-50.4%
9,O=C(c1cccn1Cc1cccs1)N1CCN(C2CC2)CC1,-14.3%
10,CC(C)NC(=O)Nc1ccc(CNCc2cccc(C#N)c2)cc1,-68.26%
11,CCN(CCO)C[C@@H]1CN(c2nc(C)cc(C)n2)C[C@@H]1CO,5.88%
12,O=C(N[C@@H]1CC[C@@H](N2CCCC2)[C@@H]1O)c1cc2ccccc2[nH]1,51.88%
13,CC(C)c1nn(C)c(N2CCOCC2)c1CNC(C)c1ccco1 (centres undefined),53.98%
14,CN(Cc1nc2c(cnn2C)c(=O)[nH]1)Cc1ccco1,27.5%
15,NCc1ccc(Oc2ccc(F)c(F)c2)cc1C(F)(F)F,30.1%
16,NC(=O)NC(=O)CCSCc1coc(-c2cccc(Cl)c2)n1,16.25%
17,C[C@@H]1C[C@H]2CN(C(=O)C3=CCCCC3)C[C@H]2O1,28.2%
18,COc1cc(C#N)ccc1OC12CCCN(CC1)C2 (centres undefined),63.83%
19,Cc1csc2c(N3CCNC(C(=O)Nc4ccc(F)cc4)C3)ncnc12 (centres undefined),-17.67%
20,O=C(NCC1CCS(=O)(=O)C1)c1ccc(NC(=O)c2ccco2)cc1 (centres undefined),-19.02%
21,O=C(c1c[nH]c(=O)[nH]c1=O)N1CCCC(c2cnccn2)C1 (centres undefined),-15.93%
22,CNC(=O)CN1CC[C@H]2CN(C(=O)c3ccc(C)nc3)C[C@H]2C1,40.83%
23,O=C(CCCc1ccccn1)N1CCCC1c1noc(C2CC2)n1 (centres undefined),30.91%
24,O=C(CN1CCc2cncnc2C1)NCCOc1cccc(Cl)c1,29.54%
25,CCn1ncnc1C(C)Nc1cc(C)c2ccc(SC)cc2n1 (centres undefined),-35.22%
26,CC(=O)N1CCN(C(=O)CCc2cc(Br)cs2)CC1,26.74%

row,SMILES,INHIBITION
1,Cc1noc(C2CCN(C(=O)CCc3ccccn3)CC2)n1,9.36%
2,CS(=O)(=O)NC(=O)c1ccn(-c2ccccc2Cl)n1,-61.69%
3,COc1ccnc(N2CCN(Cc3ncc(-c4ccccc4)o3)CC2)n1,-41.69%
4,CO[C@H]1CN(C(=O)c2ccc3oc(C)cc3c2)CC[C@@]12CCCO2,27.16%
5,Cc1cccc2nc(CSCC(=O)Nc3nnc(C(C)C)s3)cc(=O)n12,52.21%
6,Cn1cc(C(=O)CC2CCCN2C(=O)c2cccc3ncccc23)cn1 (centres undefined),51.19%
7,CC1=Nc2c(c(=O)[nH]n2C(C)C)C(c2ccc3c(c2)OCCO3)S1 (centres undefined),-19.21%
8,O=C(Nc1cc(F)ccc1OCC1CCCO1)N1CCCC1 (centres undefined),-5.1%
9,COc1ccc(CC(=O)N2CCCCC2Cn2cccn2)cc1OC (centres undefined),-40.17%
10,CN(C)Cc1cn(-c2ccccc2C(=O)NCC2CCCCN2C)cn1 (centres undefined),87.38%
11,CCc1nc(CN2CCCN(Cc3noc(C4CC4)n3)CC2)cs1,-17.17%
12,O=C(c1cccc(S(=O)(=O)NCCCn2cccn2)c1)N1CCOCC1,30.8%
13,NC(=O)CN1CCCC1c1csc(Nc2cnccn2)n1 (centres undefined),-20.73%
14,COCCOC(=O)N1C[C@@H]2CC[C@H]1CN(C1Cc3ccccc3C1)C2,-31.79%
15,CC(C)(C(=O)N1CCC(C(N)=O)C1)c1ccccc1F (centres undefined),60.9%
16,c1cc(CNCC2OCCc3cn(CC4CCOCC4)nc32)ccn1 (centres undefined),-66.93%
17,Fc1ccc(OCCCNC2=NCCN2)cc1,6.36%
18,CN1CC(C(=O)NC2(c3ccc(Cl)cc3)CCOCC2)CC1=O (centres undefined),3%
19,Cc1ccc(-c2nnc(CNCCn3cccn3)o2)cc1,-9.22%
20,CS(=O)(=O)N1Cc2nccn2CC(Cn2ncccc2=O)C1 (centres undefined),-9.42%
21,CCOC(=O)N1CCN(C(=O)c2cc(-c3ccc(C)cc3)on2)CC1,21.28%
22,Cn1ccc(NC(=O)Cc2cccc(F)c2)n1,19.89%
23,CN1CCCC(CCC(=O)NCCc2nnc(N)s2)C1 (centres undefined),49.25%
24,COc1cccc(CN2CCc3nc4ccsc4c(=O)n3CC2)c1,34.9%
25,Cc1cnn(CC2CN(Cc3nccn3CC(F)(F)F)CCO2)c1 (centres undefined),36.64%
26,CCn1cnnc1C1CCN(C(=O)c2ccccc2OC)CC1,-45.23%

# — ChEMBL document CHEMBL4513216, “Probing the Open Global Health Chemical Diversity Library for Multistage-Active Starting Points for Next-Generation Antimalarials” (ACS Infect Dis, 2020)
